IMPase Li cell: membrane-permeable IMPase blocker, potentiated with lithium; CHO-M1 cells, IP1 TR-FRET (IP-One), carbachol + lithium; Potency, µM (series often up to 59.4 µM), without a hit: at the top dose activity, negative = IMPase inhibition, usual class: inhibitors; 210,000 tested, 0.35% active; AID 1457; active = well fitted inhibition curve with a large enough effect; inconclusive = small, poorly fitted or top-dose-only effect; inactive = no such curve, though single readings can be large or run the other way;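 also: IP1 builds up when IMPase is blocked and the TR-FRET signal falls; potency is read from the fitted curve at half-maximal effect; plate controls were basal vehicle for no effect and high inhibitor control for full effect; nearly all actives have a fitted effect of over 50% in size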
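CHO-M1, 2000 cells/well, 16–30 h culture; cpd + low Li+, 30 min 37C; lysis with d2-IP1/Eu-anti-IP1 Ab, 10 min RT; TR-FRET 665/620 ratio and 620 channel; AC50 via Hill.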
HPGD block: blocks human HPGD enzyme activity; P15428; purified HPGD, NADH fluorescence kinetic, PGE2 substrate; Potency, µM, without a hit: top-dose activity change, negative = inhibition, most hits filed as inhibitors; 150,000 tested, 4.3% active; also: potency is read from the fitted curve at half-maximal effect
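NADH formation kinetics: reaction with 30 uM PGE2 and 1 mM NAD+ (final), 20 nM enzyme, Tris-HCl pH 8 with Tween 20, after 15 min compound preincubation at room temperature. Fluorescence change, last versus first of five reads.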
IMPase cell inh: cell-permeable inhibitors of inositol monophosphatase (IMPase); P97697; CHO-M1 cells, IP1 accumulation, HTRF TR-FRET ratio; inhibition (IP1 accumulation), % at 46.1 µM; 120,000 tested, under 10 active; active = well fitted curve in the direction sought with a large enough effect in the signal ratio, not every such curve was filed as active; inconclusive = small, poorly fitted or top-dose-only effect, or a change in a side signal; inactive = no such curve, though single readings can be large or run the other way; the % refers to the signal ratio;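 also: cells stimulated with carbachol in lithium chloride buffer; plate controls were DMSO basal wells for no effect and reference inhibitor wells for full effect; higher means more IMPase inhibition seen as more IP1 and lower FRET ratio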
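Seeded CHO-M1 cells were dosed with compound at up to 46 uM, stimulated with carbachol for 30 min, then lysed in IP-One detection reagents. Higher IP1 lowers the TR-FRET signal.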
PNC assembly inh: blocks assembly of the perinucleolar compartment. 140,000 tested, 3.1% active. activity change (PNC), negative = inhibition, % at 10 µM. AID 2417. PC3M PTB-GFP, PNC prevalence imaging, 16 h; active compounds read low;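 active = readout at or below -70, meaning at least 70% loss of cells showing the perinucleolar compartment, a nuclear body marking cancer cells; inconclusive = readout between -30 and a set limit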;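 also: plate controls were DMSO wells for no effect and camptothecin positive control wells for full effect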
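Compounds are pinned in duplicate onto adhered PC3M cells stably expressing GFP-tagged PTB and incubated 16 h at 37 C. Cells are then fixed, nuclei stained with Hoechst, and PNC-positive cells counted.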
ALDH1A1 inh: ALDH1A1 (human) enzyme inhibition. P00352. AID 1030. Potency, µM (series often up to 75.3 µM), inactives show at the highest dose activity, negative = inhibition, hits mostly inhibitors. Purified ALDH1A1, NADH fluorescence, propionaldehyde substrate. 220,000 tested, 7.3% active;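 also: potency is read from the fitted curve at half-maximal effect; plate controls were no enzyme wells and a reference inhibitor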
Target sequence (P00352 whole entry, looked up): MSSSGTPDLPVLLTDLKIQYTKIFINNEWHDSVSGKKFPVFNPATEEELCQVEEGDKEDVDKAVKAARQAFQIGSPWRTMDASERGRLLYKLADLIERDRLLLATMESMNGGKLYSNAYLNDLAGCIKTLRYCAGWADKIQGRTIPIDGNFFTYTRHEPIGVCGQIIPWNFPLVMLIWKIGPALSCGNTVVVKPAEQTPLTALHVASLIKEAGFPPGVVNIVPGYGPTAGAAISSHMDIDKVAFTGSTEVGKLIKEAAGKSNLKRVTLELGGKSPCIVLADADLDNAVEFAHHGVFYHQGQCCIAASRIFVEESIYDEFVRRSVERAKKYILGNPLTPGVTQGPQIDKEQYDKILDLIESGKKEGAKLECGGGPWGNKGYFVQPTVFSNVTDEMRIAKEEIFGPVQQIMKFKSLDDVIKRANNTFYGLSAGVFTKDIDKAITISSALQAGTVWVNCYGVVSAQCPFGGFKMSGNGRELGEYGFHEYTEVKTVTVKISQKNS
An asterisk follows results filed as active; u = inconclusive; x = not tested or not shown; ! = not confirmed by another sample; [ ] = another dose, or the depositor's remark. Shown are actives, neighbours in structure and some others; about 11% of the full set was active somewhere. Unless noted, calls follow the shape of the dose curve; as a rule, active = well fitted inhibition curve with a large enough effect (not every such curve was filed as active); inconclusive = small, poorly fitted or top-dose-only effect, or another doubt; inactive = no such curve, though single readings can be large or run the other way. Unless noted, % is scaled to controls: 0 for no effect and ±100 for the full control effect.

SMILES	IMPase Li cell	HPGD block	IMPase cell inh	PNC assembly inh	ALDH1A1 inh
CCOC(=O)N1CCN(S(=O)(=O)c2ccc(C(=O)Nc3nnc(C4CC4)o3)cc2)CC1	0.3%	-13.7%	x	-16.2	2.2%
CC(C)=NNc1nc(-c2ccc(N3C(=O)CCC3=O)cc2)cs1	x	x	x	x	11.2µM*
CCOc1ccc(-c2ccc(/C=C3/C(=N)N4C=CSC4=NC3=O)o2)c([N+](=O)[O-])c1	-2.9%	u	-6.3	33.1	-0.7%
O=C(O)/C(=C\c1ccc(Cl)c([N+](=O)[O-])c1)c1ccc(S(=O)(=O)N2CCCCC2)s1	20.4%	x	x	x	0.501µM*
CC[n+]1c(/C=C/N(C)c2ccccc2)oc2ccc(F)cc21	17.4%	-2.7%	x	45.3	14.1µM*
O=C(/C=C/c1ccc(OCc2ccccc2)c(OCc2ccccc2)c1)c1cccnc1	3.9%	-24.6%	10.7	-16.1	7.08µM*
CCOC(=O)c1cc2nc(-c3ccco3)cc(C(F)(F)F)n2n1	-5.1%	u	x	2.5	u
COc1cc(/C=C(\NC(C)=O)C(=O)NC(C)(C)CC(C)(C)C)ccc1OC(C)=O	-2.6%	-7.7%	x	28.5	5.0%
CCOC(=O)N1CCN(S(=O)(=O)c2ccc(C(=O)Nc3nnc(CC)o3)cc2)CC1	-5.1%	-23.3%	x	-82.5*	3.4%
CCOC(CNC(=O)c1ccc2nc(N3CCC(C)CC3)sc2c1)OCC	23.5%[38.3 µM]	-10.4%	-1.0	-8.0	14.1µM*
CCCn1c(C)nc2c(Nc3ccccc3)nc(C)nc21	-8.0%	-4.8%	x	x	2.7%
O=c1oc2ccccc2c2c1nnn2CCO	1.6%	x	x	x	-1.0%
Cc1cc(-c2ccccc2)nc2cc(C(=O)Nc3ccc(Cl)c(Cl)c3)nn12	x	x	-14.4	x	x
CSCCC(NC(=O)c1ccccc1)C(=O)NC1CCCC1 (configuration not stated)	24.5%[38.3 µM]	-5.7%	6.2	-83.8*	0.2%
CC(=O)Nc1ccc(S(=O)(=O)NCC2CCC(C(=O)NCCC3=CCCCC3)CC2)cc1 (configuration not stated)	-0.9%[38.3 µM]	-28.8%	6.1	u	-1.2%
CSc1ccc(/C=C(\C(=O)O)c2ccc(S(=O)(=O)N3CCCCC3)s2)cc1	-0.8%	15.6%	1.6	15.3	-13.9%
COCCNC(=O)CN(c1ccc(C)cc1)S(=O)(=O)c1ccc(SC)cc1	-10.8%[38.3 µM]	-12.3%	-1.4	3.7	-46.9%
O=C(c1ccco1)N1CCC2(CCCN(c3ncccn3)C2)CC1	u	-13.9%	x	x	u
COc1ccc(Cc2nnc(-c3ccccc3)o2)cc1	12.8%	x	x	x	3.5%
CCOC(=O)c1ccc(NC2=CC(=O)CC(c3ccco3)C2)cc1 (configuration not stated)	9.7%	x	x	x	u
Cc1ccc2cc(CN(CCN3CCOCC3)Cc3nnnn3Cc3ccco3)c(=O)[nH]c2c1C	4.5%[38.3 µM]	-5.1%	7.3	-4.1	5.01µM*
CC/C(=N/NC(=O)c1ccccc1)c1ccc(OCCN2CCOCC2)cc1	11.5%	-23.1%	x	-12.1	10µM*
O=C(CN(c1ccc(Cl)cc1)S(=O)(=O)c1ccc(Cl)c([N+](=O)[O-])c1)NCCc1ccccc1	12.6%	x	x	x	25.1µM*
O=C(Nc1ccc2c(c1)OCCO2)c1ccc(NC(=O)C2CCCO2)cc1 (configuration not stated)	-9.3%[38.3 µM]	-26.6%	3.2	u	u
COC(=O)c1sc2nc3c(cc2c1N)C(=O)CC(C)(C)C3	-9.4%[38.3 µM]	-1.3%	-1.0	17.8	0.891µM*
SMILES	IMPase Li cell	HPGD block	IMPase cell inh	PNC assembly inh	ALDH1A1 inh
N#Cc1c(NC(NC(=O)c2ccco2)C(=O)c2ccccc2)sc2c1CCCC2 (configuration not stated)	31.7%[38.3 µM]	-10.7%	-11.3	43.7	u
CC[C@@]1([C@@H]2O[C@@H]([C@H]3O[C@@](O)(CO)[C@H](C)C[C@@H]3C)C[C@@H]2C)CC[C@H]([C@]2(C)CC[C@]3(C[C@H](O)[C@@H](C)[C@@H]([C@@H](C)[C@@H](OC)C(C)C(=O)O)O3)O2)O1 (some centres not stated)	-13.0%	-8.1%	x	x	0.9%
CCC(CC)C(=O)Nc1cccc(/C(C)=N/NC(=O)c2ccccc2Cl)c1	56.4%[38.3 µM]	-21.6%	5.4	16.1	12.6µM*
CCn1c(=O)cc(OCC(=O)NCc2ccco2)c2ccccc21	-3.0%[38.3 µM]	-25.0%	2.7	u	u
C/C=C1/C(=O)C[C@H]2[C@@H]3CCC4=CC(=O)CC[C@]4(C)[C@H]3CC[C@]12C	6.6%	0.5%	x	x	u
C[C@@H]1C[C@H]2[C@H]3C[C@@H](F)C4=CC(=O)C=C[C@]4(C)[C@@]3(Cl)[C@@H](O)C[C@@]2(C)[C@@H]1C(=O)COC(=O)C(C)(C)C	10.6%	-11.8%	0.9[20.6 µM]	x	11.2%[20.9 µM]
O=C(CCCCCn1c(SCc2ccncc2)nc2ccccc2c1=O)NCc1ccco1	20.1%	17.8µM*	22.7	-100.0*	25.1µM*
Cc1ccc(NC(=O)Cn2c(=O)cnc3ccccc32)cc1S(=O)(=O)N(C)C	8.1%	-13.3%	6.2	u	14.1µM*
CC(=O)COc1cc(C)cc2oc(=O)cc(-c3ccccc3)c12	6.7%	x	x	x	2.24µM*

Screens deposited in PubChem BioAssay by National Center for Advancing Translational Sciences (NCATS).
